Experimental data as given in PubChem BioAssay (NCI).
About 79,000 compounds went through this panel and 15% of them were active in at least one assay; those are over-represented in the sample as a whole. Activity calls are given as the source filed them. Rule as the data show it: active = growth inhibition above about 70%; inactive = the rest.

Assays:
[1] = NCI Yeast Anticancer Drug Screen. Data for the wt1 strain (AID 149);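 also: 0% = growth of vehicle-treated wt1 cultures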; settings: S. cerevisiae wt1 strain (SPY 50644) growth inhibition, active compounds read high
Procedure, shortened: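 The wt1 strain was treated with compounds, and growth was compared with vehicle-treated cultures to give inhibition.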

[2] = NCI Yeast Anticancer Drug Screen. Data for the rad50EPP+ strain (AID 151);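 also: 0% = growth of vehicle-treated control cultures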; settings: S. cerevisiae rad50 mutant strain, active compounds read high
Procedure, shortened: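 One strain with a rad50 alteration (rad50EPP+) was compound-treated, its growth then compared to that of vehicle controls.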

[3] = NCI Yeast Anticancer Drug Screen. Data for the mgt1 strain (AID 153); settings: S. cerevisiae mgt1 mutant growth inhibition, active compounds read high
Procedure, shortened: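 After exposure of the mgt1 yeast mutant to compound, growth was measured and reported as inhibition compared with vehicle controls.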

[4] = NCI Yeast Anticancer Drug Screen. Data for the rad50 strain (AID 155);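 also: 0% = growth of vehicle-only cultures of the same strain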; settings: S. cerevisiae rad50 strain growth inhibition, active compounds read high
Procedure, shortened: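 Cells are treated with compound, grown, and their growth is then scored against vehicle-only cultures of the same repair-deficient yeast strain.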

[5] = NCI Yeast Anticancer Drug Screen. Data for the mec2-1 strain (AID 157); settings: S. cerevisiae mec2-1 strain, active compounds read high
Procedure, shortened: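 Test agents were screened against the mec2-1 yeast strain, with defined DNA repair or cell cycle alteration. Growth was scored as inhibition against vehicle-only controls.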

[6] = NCI Yeast Anticancer Drug Screen. Data for the rad14 strain (AID 159);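 also: 0% = growth of vehicle-treated control cultures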; settings: S. cerevisiae rad14 strain growth inhibition, active compounds read high
Procedure, shortened: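 Readout: yeast growth inhibition, referenced to vehicle-only cultures. Strain bears a defined alteration in DNA damage repair.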

[7] = NCI Yeast Anticancer Drug Screen. Data for the sgs1 mgt1 strain (AID 161);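 also: 0% = growth of cultures given vehicle only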; settings: S. cerevisiae sgs1 mgt1 strain, active compounds read high
Procedure, shortened: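 Mutant yeast exposed to compound; growth scored against vehicle-only wells.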

[8] = NCI Yeast Anticancer Drug Screen. Data for the CLN2oe strain (AID 163);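 also: 0% = growth of vehicle-only control cultures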; settings: S. cerevisiae CLN2oe strain, active compounds read high
Procedure, shortened: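 Here, growth inhibition in a cell-cycle-altered yeast strain after compound exposure was quantified against vehicle control growth.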

[9] = NCI Yeast Anticancer Drug Screen. Data for the cln2 rad14 strain (AID 165);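 also: 0% = growth equal to vehicle treated cultures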; settings: S. cerevisiae cln2 rad14 strain, active compounds read high
Procedure, shortened: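 Growth of compound-exposed yeast (cln2 rad14 genotype) measured and expressed as inhibition relative to vehicle.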

[10] = NCI Yeast Anticancer Drug Screen. Data for the bub3 strain (AID 167); settings: S. cerevisiae bub3 mutant strain, active compounds read high
Procedure, shortened: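 Part of a panel of yeast mutants defective in DNA damage repair or cell cycle regulation. Each strain is grown with compound, and inhibition is calculated relative to solvent-treated cultures.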

[11] = NCI Yeast Anticancer Drug Screen. Data for the wt2 strain (AID 169);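 also: 0% = growth of vehicle-treated yeast cultures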; settings: S. cerevisiae wt2 strain growth inhibition, active compounds read high
Procedure, shortened: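 Genetically defined yeast strains from a DNA-repair/cell-cycle panel were used. Compound-exposed yeast growth was measured, and the inhibition was calculated relative to vehicle treatment.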

[12] = NCI Yeast Anticancer Drug Screen. Data for the mlh1 strain (AID 171);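 also: 0% = growth of vehicle-treated control cultures of the same strain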; settings: S. cerevisiae mlh1 strain growth inhibition, active compounds read high
Procedure, shortened: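 Here the genetically defined yeast mutant is grown with each compound, and the extent to which its growth falls below that of vehicle-exposed cells is reported.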

[13] = NCI Yeast Anticancer Drug Screen. Data for the sgs1 strain (AID 173);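 also: 0% = growth of vehicle-only control cultures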; settings: S. cerevisiae sgs1 mutant, active compounds read high
Procedure, shortened: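 Relative growth inhibition, referenced to vehicle, was determined in a yeast strain with a defined alteration affecting DNA damage repair or cell cycle control after compound exposure.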

[14] = NCI Yeast Anticancer Drug Screen. Data for the mlh1 rad18 strain (AID 175); settings: S. cerevisiae mlh1 rad18 strain growth inhibition, active compounds read high
Procedure, shortened: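 In this whole-cell yeast screen, a strain with altered DNA damage repair is challenged with compound, and its growth is measured against matched vehicle-treated controls.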

[15] = NCI Yeast Anticancer Drug Screen. Data for the rad18 strain (AID 177); settings: S. cerevisiae rad18 mutant growth inhibition, active compounds read high
Procedure, shortened: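 Screen uses a yeast strain with a defined lesion in DNA damage repair; compound effect is read as loss of growth compared to untreated vehicle cultures.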

[16] = at 5.0 µM (retest, dose inferred, filed as 0.5)
[17] = at 50.0 µM (retest, dose inferred, filed as 5.0)

Measured: growth inhibition

CCOc1ccc2ccc3cccnc3c2n1
inactive: [1]; at 1.2 µM -5% | [1]; at 3.7 µM -2% | [1]; at 11.0 µM 2% | [1]; at 33.0 µM 18% | [1]; at 100.0 µM 48% | [2]; at 1.2 µM -8% | [2]; at 3.7 µM 11% | [2]; at 11.0 µM 23% | [2]; at 33.0 µM 61% | [3]; at 1.2 µM -4% | [3]; at 3.7 µM 8% | [3]; at 11.0 µM -10% | [3]; at 33.0 µM 34% | [3]; at 100.0 µM 68% | [4]; at 1.2 µM -5% | [4]; at 3.7 µM 12% | [4]; [16] -1% | [4]; at 11.0 µM 26% | [4]; at 33.0 µM 59% | [4]; [17] 40% | [4]; at 50.0 µM 69% | [5]; at 1.2 µM -4% | [5]; at 3.7 µM -5% | [5]; [16] -3% | [5]; at 11.0 µM 8% | [5]; at 33.0 µM 13% | [5]; [17] 28% | [5]; at 50.0 µM 47.2% | [5]; at 100.0 µM 35% | [6]; at 1.2 µM -4% | [6]; at 3.7 µM 4% | [6]; at 11.0 µM -1% | [6]; at 33.0 µM 7% | [6]; at 100.0 µM 68% | [7]; [16] -8% | [7]; [17] 66% | [8]; at 1.2 µM -18% | [8]; at 3.7 µM -7% | [8]; at 11.0 µM -14% | [8]; at 33.0 µM 4% | [8]; at 100.0 µM 22% | [9]; [16] -33% | [9]; [17] -17% | [9]; at 50.0 µM -3.9% | [10]; at 1.2 µM -4% | [10]; at 3.7 µM -3% | [10]; [16] -9% | [10]; at 11.0 µM 1% | [10]; at 33.0 µM 36% | [10]; [17] 52% | [10]; at 50.0 µM 59% | [11]; at 1.2 µM 0% | [11]; at 3.7 µM 2% | [11]; at 11.0 µM 8% | [11]; at 33.0 µM 37% | [11]; at 100.0 µM 66% | [12]; at 1.2 µM -3% | [12]; at 3.7 µM -1% | [12]; at 11.0 µM 17% | [12]; at 33.0 µM 54% | [12]; at 100.0 µM 63% | [13]; at 1.2 µM -3% | [13]; at 3.7 µM 1% | [13]; at 11.0 µM 9% | [13]; at 33.0 µM 40% | [13]; at 100.0 µM 63% | [14]; [16] 2% | [14]; [17] 40% | [14]; at 50.0 µM 35% | [15]; at 1.2 µM -3% | [15]; at 3.7 µM 8% | [15]; at 11.0 µM 23% | [15]; at 33.0 µM 60%
active: [2]; at 100.0 µM 88% | [4]; at 100.0 µM 74% | [7]; at 50.0 µM 70.6% | [10]; at 100.0 µM 70% | [15]; at 100.0 µM 72%

CCCCCC/C(C)=N/Nc1ccc([N+](=O)[O-])cc1[N+](=O)[O-]
inactive: [1]; at 1.2 µM 8% | [1]; at 3.7 µM 1% | [1]; at 11.0 µM 4% | [1]; at 33.0 µM -7% | [1]; at 100.0 µM -13% | [2]; at 1.2 µM -7% | [2]; at 3.7 µM -21% | [2]; at 11.0 µM 14% | [2]; at 33.0 µM 22% | [2]; at 100.0 µM 23% | [3]; at 1.2 µM -3% | [3]; at 3.7 µM -9% | [3]; at 11.0 µM -5% | [3]; at 33.0 µM -11% | [3]; at 100.0 µM -12% | [4]; at 1.2 µM -18% | [4]; at 3.7 µM -18% | [4]; [16] -3% | [4]; at 11.0 µM -18% | [4]; at 33.0 µM -32% | [4]; [17] 21% | [4]; at 50.0 µM -0.35% | [4]; at 100.0 µM 14% | [5]; at 1.2 µM -3% | [5]; at 3.7 µM -4% | [5]; [16] 1% | [5]; at 11.0 µM -3% | [5]; at 33.0 µM -9% | [5]; [17] 43% | [5]; at 50.0 µM -9.7% | [5]; at 100.0 µM -8% | [6]; at 1.2 µM -1% | [6]; at 3.7 µM -2% | [6]; at 11.0 µM 17% | [6]; at 33.0 µM 23% | [6]; at 100.0 µM 2% | [7]; [16] 3% | [7]; [17] 15% | [7]; at 50.0 µM -5.7% | [8]; at 1.2 µM -11% | [8]; at 3.7 µM -10% | [8]; at 11.0 µM -14% | [8]; at 33.0 µM -18% | [8]; at 100.0 µM -19% | [9]; [16] -4% | [9]; at 50.0 µM 30.9% | [10]; at 1.2 µM -8% | [10]; at 3.7 µM -4% | [10]; [16] 7% | [10]; at 11.0 µM -8% | [10]; at 33.0 µM -13% | [10]; at 50.0 µM 20.1% | [10]; at 100.0 µM -12% | [11]; at 1.2 µM -13% | [11]; at 3.7 µM -4% | [11]; at 11.0 µM 5% | [11]; at 33.0 µM 8% | [11]; at 100.0 µM 29% | [12]; at 1.2 µM -13% | [12]; at 3.7 µM -8% | [12]; at 11.0 µM -8% | [12]; at 33.0 µM -11% | [12]; at 100.0 µM -18% | [13]; at 1.2 µM -14% | [13]; at 3.7 µM -8% | [13]; at 11.0 µM 8% | [13]; at 33.0 µM 3% | [13]; at 100.0 µM 29% | [14]; [16] -6% | [14]; [17] 58% | [14]; at 50.0 µM -0.8% | [15]; at 1.2 µM -8% | [15]; at 3.7 µM -9% | [15]; at 11.0 µM -8% | [15]; at 33.0 µM -1% | [15]; at 100.0 µM -36%
active: [9]; [17] 77% | [10]; [17] 91%
